An excerpt weighted towards active compounds, which were near 10% of everything screened.
FLuc inh – blocks purified firefly luciferase enzyme activity | AID 1347043 | purified P. pyralis luciferase, luminescence, biochemical | Potency, µM (titrated, usually from 115 µM), usual class: inhibitors | 76,000 tested, 2.5% active | P08659; further: nearly all actives have a fitted effect of over 65% in size
Target sequence (P08659 whole entry, looked up): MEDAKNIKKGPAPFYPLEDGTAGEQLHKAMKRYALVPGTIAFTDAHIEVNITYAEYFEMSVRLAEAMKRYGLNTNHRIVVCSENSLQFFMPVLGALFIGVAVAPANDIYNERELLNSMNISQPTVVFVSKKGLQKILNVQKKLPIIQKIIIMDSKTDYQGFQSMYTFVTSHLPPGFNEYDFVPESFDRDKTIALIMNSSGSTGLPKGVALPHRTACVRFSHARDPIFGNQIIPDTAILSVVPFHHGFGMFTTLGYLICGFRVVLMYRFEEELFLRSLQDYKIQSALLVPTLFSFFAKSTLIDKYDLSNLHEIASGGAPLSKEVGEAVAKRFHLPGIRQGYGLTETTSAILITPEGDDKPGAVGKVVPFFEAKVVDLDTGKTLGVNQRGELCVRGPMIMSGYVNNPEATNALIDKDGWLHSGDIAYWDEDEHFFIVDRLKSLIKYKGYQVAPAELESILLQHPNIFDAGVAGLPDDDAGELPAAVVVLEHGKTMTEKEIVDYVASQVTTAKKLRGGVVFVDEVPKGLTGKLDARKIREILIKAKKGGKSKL
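Purified P. pyralis luciferase (10nM final) in 50mM Tris acetate pH 7.5, 10mM Mg acetate, 0.01% Tween-20, 0.05% BSA with 10uM D-luciferin and 10uM ATP. Compounds titrated qHTS. Luminescence imaged on CCD.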
NIH3T3 tox – NIH 3T3 cell cytotoxicity; NIH 3T3 viability, CellTiter-Glo ATP luminescence, 48-72 h; Potency, µM (titrated, usually from 96.7 µM), hits mostly inhibitors; 94,000 tested, 4.3% active; further: nearly all actives have a fitted effect of over 55% in size
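Viability of NIH 3T3 cells after 48 or 72 hr compound treatment at 37 °C was assessed by CellTiter-Glo, with luminescence imaged following a 10 min room-temperature step.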
GPT2 inh – inhibitors of human GPT2 alanine aminotransferase; Q8TD30; Recombinant GPT2, coupled pyruvate oxidase/HRP Amplex Red fluorescence; Potency, µM (titrated, usually from 57.7 µM), hits mostly inhibitors; 100,000 tested, 0.25% active; further: nearly all actives have a fitted effect of over 60% in size
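GPT2 10ng/uL, a-KG 250uM, L-Ala 2mM, HEPES pH7.5 + 0.0001% Tween; 30 min RT. Then Amplex mix (PO/HRP/ThPP), 30 min RT dark, fluorescence. AOA 50uM used as positive control.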
HEK293 tox – kills HEK 293 cells | HEK 293 viability, ATP luminescence (CellTiter-Glo), 48-72 h | Potency, µM (doses to about 115 µM), usual class: inhibitors | 94,000 tested, 6.6% active; further: nearly all actives have a fitted effect of over 60% in size
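ATP-coupled CellTiter-Glo luminescence served as viability read-out, recorded 10 min after reagent addition at room temperature. HEK 293 cells, 250 cells/well, had been incubated with pintool-transferred compound for 48 or 72 hr at 37 degree Celsius.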
hNpr1 antagonist – antagonists of human natriuretic peptide receptor Npr1 | P16066 | HEK293 hNpr1 GloSensor cGMP, ANP-stimulated luminescence | Potency, µM (doses to about 46.3 µM), actives largely listed as inhibitors | 76,000 tested, 1.6% active | AID 1347048; calls by dose curve; further: nearly all actives have a fitted effect of over 60% in size
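HEK293 cells stably expressing human Npr1 and cGMP GloSensor pGS-40F, loaded 2 h with 2% GloSensor reagent, given compound 30 min at room temperature. Luminescence read before and 20 min after 0.1 nM hNppA.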
Large screens that a line does not name were inactive; ! = not confirmed by another sample. Unless noted, the call rests on the fitted dose curve; in most records, active means well fitted curve in the direction sought with a large enough effect; inconclusive means small, poorly fitted or top-dose-only effect, or another doubt; inactive means no such curve, though single readings can be large; an effect the other way counts as inactive or inconclusive.

O=C(Nc1ccc2c(c1)OCCO2)N1CCC(Cc2noc(C3CCOCC3)n2)C1 (configuration not stated)	FLuc inh 18µM
C#CCNC(=O)c1nc(-c2ccc(Cl)nc2)c2ccccn12	NIH3T3 tox inconclusive, HEK293 tox 50µM (no result: FLuc inh, hNpr1 antagonist)
COc1ccccc1-c1ccc(C(=O)N2CCC(NC(=O)c3ccccc3)CC2)cc1	NIH3T3 tox inconclusive, HEK293 tox inconclusive (no result: FLuc inh, hNpr1 antagonist)
Cn1cc(CN2CCNc3cc(-c4ccccc4)ncc3C2)cn1	FLuc inh 45µM, HEK293 tox inconclusive
O=C(c1nc(-c2ccc(Cl)cc2)c2ccccn12)N1CCOCC1	NIH3T3 tox inconclusive, HEK293 tox 112µM
N#Cc1cccc(-c2c(C(=O)NCc3ccc(Cl)cc3)nc3sccn23)c1	NIH3T3 tox 35.5µM, HEK293 tox inconclusive (no result: FLuc inh, hNpr1 antagonist)
COCCCNC(=O)N1CCCN(C(=O)C2CC2)C(c2ccccc2)CC(=O)NCC1 (configuration not stated)	none
COc1cccc(-c2cc(C3CCN(C(=O)c4ccc(Cl)cc4)CC3)[nH]n2)c1	NIH3T3 tox inconclusive, HEK293 tox 45µM, hNpr1 antagonist inconclusive
COc1ccc(CN2CCCC3(CC(c4cccnc4)=NO3)C2)cc1 (configuration not stated)	none (no result: FLuc inh, hNpr1 antagonist)
O=c1[nH]c(C2CCCN(Cc3cccc(-c4cccs4)c3)C2)nc2ccc(F)cc12 (configuration not stated)	NIH3T3 tox 32µM, HEK293 tox 32µM, hNpr1 antagonist inconclusive
Cc1cccc(CNC(=O)c2ccc3c(c2)N(C)C2CCCCCN2C3=O)c1 (configuration not stated)	HEK293 tox inconclusive
C[C@H](N)C(=O)N1CCC(n2nccc2NC(=O)Nc2cccc(F)c2)CC1	none
O=C(C1CCCC1)N1CCN(Cc2ccccc2-c2ccccc2F)CC1	NIH3T3 tox inconclusive, HEK293 tox inconclusive (no result: FLuc inh, hNpr1 antagonist)
COc1cc([C@H]2Oc3cc([C@H]4Oc5cc(O)cc(O)c5C(=O)[C@H]4O)ccc3O[C@H]2CO)ccc1O	GPT2 inh 12µM (no result: FLuc inh, NIH3T3 tox, HEK293 tox, hNpr1 antagonist)
CCN1c2cc(C(=O)Nc3ccc(Oc4ccccc4)cc3)ccc2C(=O)N2CCCCC21 (configuration not stated)	NIH3T3 tox 32µM, HEK293 tox inconclusive
O=C(Nc1ccc(Cl)cc1)Nc1cccc(-c2cccc(N3CCCC3)n2)c1	none (no result: FLuc inh, NIH3T3 tox, HEK293 tox, hNpr1 antagonist)
CN(C)c1ccc(C(=O)N2CCc3cn(C)c4cccc(c34)C2)cc1	NIH3T3 tox inconclusive, HEK293 tox inconclusive
O=C(NCc1ccccn1)c1nc2sccn2c1-c1cccc(C(F)(F)F)c1	NIH3T3 tox 31.6µM, HEK293 tox inconclusive (no result: FLuc inh, hNpr1 antagonist)
COc1cc(OC)cc(C(=O)N2CCC(Cc3nc(-c4cccc(OC)c4)no3)CC2)c1	NIH3T3 tox inconclusive, HEK293 tox 45µM, hNpr1 antagonist inconclusive
O=C(Nc1cnc(-c2ccc(F)cc2)nc1)c1ccco1	FLuc inh 3.5µM, HEK293 tox inconclusive
CCOC(=O)C1CCN(C(=O)C2CCCN(Cc3cccc(-c4ccsc4)c3)C2)CC1 (configuration not stated)	NIH3T3 tox inconclusive, HEK293 tox 35µM (no result: FLuc inh, GPT2 inh, hNpr1 antagonist)
COc1ccc(C(=O)N2C[C@@H](Oc3ccccc3)C[C@H]2C(=O)NC2CC2)cc1F	none
Cc1nccc(N2CCN(C(=O)N3CCOCC3)CC(C(=O)O)C2)n1 (configuration not stated)	none
Cn1cccc1C(=O)N1C[C@@H](F)C[C@H]1C(=O)N1CCCCC1	none
COCCN1C[C@H]2COc3ccc(C)cc3[C@H]2N(C(=O)CC(C)(C)C)CCC1=O	NIH3T3 tox inconclusive (no result: FLuc inh, GPT2 inh, hNpr1 antagonist)
COc1ccc(CN2CC(COc3ccccc3)Oc3ncccc3[S+]2(=O)[O-])cc1 (configuration not stated)	NIH3T3 tox inconclusive, HEK293 tox 22µM (no result: FLuc inh, hNpr1 antagonist)
COCCNC(=O)C1(C)CN(Cc2ccccc2)Cc2ccc(NCC(C)C)nc21 (configuration not stated)	NIH3T3 tox 22.4µM, HEK293 tox 39.8µM
Cn1nc(CC2CCN(C(=O)c3cnon3)CC2)n(-c2ccccc2)c1=O	none
COc1cccc(-c2ccc(NC(=O)C3CCCN3Cc3cnn(C)c3)cc2)c1 (configuration not stated)	NIH3T3 tox inconclusive, HEK293 tox 44.7µM
CSc1ccccc1NC(=O)c1cnc(-c2ccc(C)cc2)nc1-c1ccncc1	NIH3T3 tox inconclusive, HEK293 tox inconclusive
CCc1nc2c(c(-c3ccc(Cl)cc3)n1)CCN(Cc1ccc(C(F)(F)F)cc1)CC2	HEK293 tox 50µM
O=C(c1cc(Cl)ccc1F)N1CCN(c2cc(-c3ccccc3)[nH]n2)CC1	NIH3T3 tox inconclusive, HEK293 tox inconclusive
CC(=O)N1CCN(Cc2ccc(-c3cnc4c(OCc5ccccc5)nccn34)cc2)CC1	FLuc inh inconclusive, NIH3T3 tox 32µM, HEK293 tox 40µM
COC(=O)N1CCC2(C1)C(=O)N(CCc1ccccc1)c1ccccc12 (configuration not stated)	NIH3T3 tox inconclusive, HEK293 tox 63µM!
Cc1noc(-c2cccc(OC3CN(C(=O)NC4CCCC4)C3)c2)n1	NIH3T3 tox inconclusive, HEK293 tox 79.4µM
CCOC(=O)C1(Cc2ccc(F)cc2F)CCCN(C(=O)Cn2nc(C)cc2C)C1 (configuration not stated)	HEK293 tox inconclusive
O=C(C1CCc2ncc(-c3ccsc3)n2C1)N1CCC(Cc2ccccc2)CC1 (configuration not stated)	none
Cc1ccc(CN2CCC3(CCNCC3)C2)c(Cl)c1Cl	NIH3T3 tox inconclusive, HEK293 tox inconclusive
COc1ccccc1CN1Cc2cc(NS(=O)(=O)c3ccc(C)c(F)c3)ccc2OC(C)C1=O (configuration not stated)	NIH3T3 tox inconclusive, HEK293 tox inconclusive
N#Cc1ccc(CN2CCCCCCNC(=O)[C@@H]3C[C@@H](C(=O)N4CCc5ccccc5C4)C[C@@H]32)cc1	NIH3T3 tox inconclusive, HEK293 tox inconclusive
CC(C)c1ccc(NC(=O)N2CC[C@@H](CC(=O)O)[C@@H](CC3=NCCc4ccccc43)C2)cc1	FLuc inh inconclusive
COc1ccccc1C(=O)N1CCC(Cc2nc(-c3ccccc3)no2)CC1	NIH3T3 tox inconclusive, HEK293 tox inconclusive, hNpr1 antagonist inconclusive
CN1CCCCCC(O)c2cc(C(=O)NCCc3ccccn3)ccc21 (configuration not stated)	FLuc inh 44.7µM, NIH3T3 tox 31.6µM, HEK293 tox inconclusive
CCOC(=O)[C@@H]1CN(C(=O)c2ncoc2-c2ccccc2)[C@H]2c3ccc(OC)cc3O[C@@H]12	HEK293 tox inconclusive (no result: FLuc inh, GPT2 inh, hNpr1 antagonist)
COc1cccc(N2C(=O)NC(=NC3CCCCC3)C23CCCN(CC2CCCCC2)C3)c1 (configuration not stated)	NIH3T3 tox 28µM, HEK293 tox 32µM (no result: FLuc inh, hNpr1 antagonist)
Cc1noc([C@@H]2CN(C(=O)c3ccoc3C)C[C@H]2C(N)=O)n1	none
CC(C)C[C@@H]1N[C@H](C(=O)N2CCOCC2)Cc2cn(Cc3ccccn3)c3cccc1c23	NIH3T3 tox inconclusive, HEK293 tox 100µM
COc1ccc(-c2cn3cc(C(=O)N(C)C)nc3s2)cc1	NIH3T3 tox 89.1µM, HEK293 tox inconclusive (no result: FLuc inh, hNpr1 antagonist)

High-throughput results (PubChem)
